# Test results published in PubChem BioAssay (Tox21).
# Calls of active or inactive are those of the source. Entries that show only a call come without a potency. Unless noted, the call rests on the fitted dose curve; in most records, active means well fitted curve in the direction sought with a large enough effect in the repeat runs; inconclusive means weak or mixed curves; inactive means no such curve, though single readings can be large; an effect the other way counts as inactive or inconclusive.
# Experiments:
# [1] = qHTS assay for small molecule agonists of the p53 signaling pathway (AID 651631; calls by dose curve; further: nearly all actives have a fitted effect of over 15% in size; further: potency means the concentration at half of the fitted maximal effect)
# Procedure, shortened: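 Agonist mode screen using a stably integrated beta-lactamase gene under p53 response elements in HCT-116 cells. Compound exposure lasts 16 h at 37 °C; fluorescence intensity is measured following 2 h FRET substrate loading.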
# [2] = qHTS assay for small molecules that induce genotoxicity in human embryonic kidney cells expressing luciferase-tagged ATAD5 (AID 651632); further: nearly all actives have a fitted effect of over 15% in size
# Procedure, shortened: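 Luminescent reporter readout, HEK293T ATAD5-luc line: 16 hr drug exposure (37C, 5% CO2) followed by Amplite, 30 min RT.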
# [3] = qHTS assay for small molecules that induce genotoxicity in human embryonic kidney cells expressing luciferase-tagged ATAD5 - cell viability (AID 651634; calls by dose curve; further: nearly all actives have a fitted effect of over 25% in size)
# Procedure, shortened: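 Viability read: CellTiter-Fluor fluorescence, 30 min at 37C. Cells: HEK293T, luciferase-tagged ATAD5. Exposure: 15.5 hr, 37C, 5% CO2, compound or DMSO vehicle.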
# [4] = qHTS assay for small molecule disruptors of the mitochondrial membrane potential - cell viability (AID 720634; calls by dose curve;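 further: human HepG2 liver cancer cells; nearly all actives have a fitted effect of over 20% in size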)
# Procedure, shortened: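 HepG2, 1 hr compound, 37 C. ATP luminescence via CellTiter-Glo, 30 min RT, same well as m-MPI.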
# [5] = qHTS assay to test for compound auto fluorescence at 590 nm (red) in HepG2 cells (AID 720674)
# Procedure, shortened: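 1 hr compound incubation on HepG2 cells, 37 C, 5% CO2; plate read ex 540 nm / em 590 nm; intensities reported as Rose Bengal sodium equivalents.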
# [6] = qHTS assay to test for compound auto fluorescence at 535 nm (green) in HepG2 cells (AID 720675)
# [7] = qHTS assay to test for compound auto fluorescence at 460 nm (blue) in HEK293 cells (AID 720678)
# Procedure, shortened: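 HEK293 cells (2,000/well, medium with 10% dialyzed FBS) attached 4-5 hr, then exposed to compound overnight at 37C, 5% CO2. Blue fluorescence read at 405/460 nm, with triamterene as reference fluorophore.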
# [8] = qHTS assay to test for compound auto fluorescence at 590 nm (red) in HEK293 cells (AID 720679)
# Procedure, shortened: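 HEK293 cells (2,000/well, 10% dialyzed FBS) attached 4-5 hr, then dosed with compound or DMSO and incubated overnight at 37C, 5% CO2. Red fluorescence read at 540/590 nm, Rose Bengal sodium as reference fluorophore.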
# [9] = qHTS assay to test for compound auto fluorescence at 535 nm (green) in HEK293 cells (AID 720680)
# [10] = qHTS assay to test for compound auto fluorescence at 460 nm (blue) in HEK293 cell free culture (AID 720681)
# Procedure, shortened: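 Blue fluorescence (Ex 405/Em 460 nm, triamterene-equivalent) was read immediately after pin transfer of compound or DMSO into medium (DMEM, 10% FBS) without cells.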
# [11] = qHTS assay to test for compound auto fluorescence at 535 nm (green) in HEK293 cell free culture (AID 720682)
# Procedure, shortened: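 No cells present: wells hold DMEM supplemented with 10% FBS, into which compound or vehicle is pinned. Green emission is then recorded (485 nm excitation, 535 nm emission) and scaled to fluorescein.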
# [12] = qHTS assay to test for compound auto fluorescence at 590 nm (red) in HEK293 cell free culture (AID 720683)
# Procedure, shortened: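 Red-channel autofluorescence of compounds in culture medium (DMEM, 10% FBS), no cells, measured at 540/590 nm. Rose Bengal sodium is the reference fluorophore for equivalence.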
# [13] = qHTS assay to test for compound auto fluorescence at 590 nm (red) in HepG2 cell free culture (AID 720684)
# Procedure, shortened: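 Steps: dispense MEM/10% FBS medium, no cells; pin compound or DMSO vehicle; read red channel, Ex/Em 540/590 nm. Output given as Rose Bengal sodium equivalents.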
# [14] = qHTS assay to test for compound auto fluorescence at 460 nm (blue) in HepG2 cell free culture (AID 720685)
# Procedure, shortened: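 Compound (23 nL) or DMSO pinned into cell-free MEM with 10% FBS; blue fluorescence read at 405/460 nm excitation/emission, expressed as auto-fluorescence equivalency to triamterene.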
# [15] = qHTS assay to test for compound auto fluorescence at 535 nm (green) in HepG2 cell free culture (AID 720686)
# [16] = qHTS assay to test for compound auto fluorescence at 460 nm (blue) in HepG2 cells (AID 720687)
# Procedure, shortened: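 Blue-channel autofluorescence (Ex/Em 405/460 nm, triamterene-equivalent) was measured after 1 hr compound exposure at 37 C, 5% CO2. Cells were HepG2, plated overnight at 37 C in MEM plus 10% FBS.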
# [17] = target: Glucocorticoid receptor (Homo sapiens) (UniProt P04150); assay: qHTS assay to identify small molecule agonists of the glucocorticoid receptor (GR) signaling pathway (AID 720691; active means well fitted activation curve with a large enough effect in the signal ratio in the repeat runs, not every such curve was filed as active; inconclusive means weak or mixed curves, or effect the other way; inactive means no such curve, though single readings can be large or run the other way; the % refers to the signal ratio; further: potency means the concentration at half of the fitted maximal effect); details: GR-bla HeLa, beta-lactamase reporter ratio, 18 h; activation: at 62.4 µM (top of the series)
# Procedure, shortened: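 qHTS in GR-bla HeLa cells: 4 h settling at 37 C/5% CO2, 18 h compound incubation at 37 C, 2 h LiveBLAzer B/G FRET substrate at room temperature, fluorescence intensity measured.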
# [18] = target: Glucocorticoid receptor (Homo sapiens) (UniProt P04150); assay: qHTS assay to identify small molecule antagonists of the glucocorticoid receptor (GR) signaling pathway (AID 720692; active means well fitted inhibition curve with a large enough effect in the signal ratio in the repeat runs, not every such curve was filed as active; inconclusive means weak or mixed curves, or effect the other way; inactive means no such curve, though single readings can be large or run the other way; the % refers to the signal ratio; further: potency means the concentration at half of the fitted maximal effect)
# Procedure, shortened: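 Inhibition of glucocorticoid signalling is measured in HeLa cells with a GRE-controlled beta-lactamase reporter; cells are co-treated with compound and 5 nM dexamethasone (final) for 18 h before FRET substrate readout.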
# [19] = qHTS assay for small molecule agonists of the p53 signaling pathway - cell viability (AID 651633; calls by dose curve; further: nearly all actives have a fitted effect of over 30% in size; further: potency means the concentration at half of the fitted maximal effect)
# Procedure, shortened: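 Viability counter-read: CellTiter-Glo luminescence (30 min, room temperature) in the same p53RE-bla plates. These plates had been exposed to compounds for 16 h at 37 C.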
# [20] = qHTS assay for small molecule disruptors of the mitochondrial membrane potential (AID 720635); further: potency means the concentration at half of the fitted maximal effect
# Procedure, shortened: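 Mitochondrial membrane potential tracked with Mito-MPS dye, red aggregates (ex 540/em 590 nm) against green monomers (ex 490/em 535 nm). Compound treatment 1 hr at 37C, dye 30 min in HepG2.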
# Sequence of Glucocorticoid receptor (Homo sapiens) (P04150 whole entry, looked up): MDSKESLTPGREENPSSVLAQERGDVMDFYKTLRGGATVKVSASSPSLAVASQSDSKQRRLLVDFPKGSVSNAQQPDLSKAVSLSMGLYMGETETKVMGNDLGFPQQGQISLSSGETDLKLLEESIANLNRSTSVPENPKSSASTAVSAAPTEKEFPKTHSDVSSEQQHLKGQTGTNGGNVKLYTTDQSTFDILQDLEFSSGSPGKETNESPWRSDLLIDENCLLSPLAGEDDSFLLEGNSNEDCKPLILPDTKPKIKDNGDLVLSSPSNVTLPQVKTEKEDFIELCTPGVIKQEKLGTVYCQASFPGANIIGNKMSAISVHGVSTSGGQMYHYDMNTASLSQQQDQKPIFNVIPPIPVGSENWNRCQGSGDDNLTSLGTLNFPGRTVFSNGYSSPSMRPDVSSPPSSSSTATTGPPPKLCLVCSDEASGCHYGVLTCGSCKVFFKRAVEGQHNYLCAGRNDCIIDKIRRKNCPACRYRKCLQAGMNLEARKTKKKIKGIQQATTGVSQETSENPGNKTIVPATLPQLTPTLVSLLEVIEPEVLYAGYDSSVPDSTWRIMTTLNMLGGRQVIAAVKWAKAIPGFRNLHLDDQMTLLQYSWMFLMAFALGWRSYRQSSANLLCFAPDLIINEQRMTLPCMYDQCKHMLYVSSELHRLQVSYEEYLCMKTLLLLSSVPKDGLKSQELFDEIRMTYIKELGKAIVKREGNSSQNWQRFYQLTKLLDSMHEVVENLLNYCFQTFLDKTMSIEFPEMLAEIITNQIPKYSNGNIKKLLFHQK
SMILES,Potency [1],Potency [2],Potency [3],Potency [4],Potency [5],Potency [6],Potency [7],Potency [8],Potency [9],Potency [10],Potency [11],Potency [12],Potency [13],outcome [14],Potency [15],outcome [16],Potency [17],Potency [18],Potency [19],Potency [20]
COc1cc([C@@H]2c3cc4c(cc3C(O[C@@H]3O[C@@H]5COC(c6cccs6)O[C@H]5[C@H](O)[C@H]3O)C3COC(=O)[C@@H]32)OCO4)cc(OC)c1O (stereo not given in full),0.376 µM (active),inactive,inactive,inactive,inactive,inactive,inactive,inactive,inactive,inactive,inactive,inactive,inactive,inactive,inactive,inactive,3.38 µM (active),,,
CO/N=C(\C(=O)N[C@@H]1C(=O)N2C(C(=O)OCOC(=O)C(C)(C)C)=C(/C=C\c3scnc3C)CS[C@H]12)c1csc(N)n1,inactive,inactive,inactive,inactive,inactive,inactive,inactive,inactive,inactive,inactive,inactive,inactive,inactive,inactive,inactive,inactive,inactive,inactive,,
CCCCCCCCCCCCOCCCN,inactive,,inactive,inactive,inactive,inactive,inactive,inactive,inactive,inactive,inactive,inactive,inactive,inactive,inactive,inactive,inactive,inactive,inactive,inactive
O=C(O)CCC/C=C\C[C@@H]1[C@@H](/C=C/[C@@H](O)COc2cccc(Cl)c2)[C@H](O)C[C@@H]1O,inactive,inactive,inactive,inactive,inactive,,inactive,inactive,inactive,inactive,inactive,inactive,inactive,inactive,inactive,inactive,,,,
CC(C)C[C@H](NC(=O)[C@@H](Cc1c[nH]c2ccccc12)NC(=O)[C@H](Cc1ccc(O)cc1)NC(=O)[C@H](CO)NC(=O)[C@H](Cc1c[nH]c2ccccc12)NC(=O)[C@H](Cc1cnc[nH]1)NC(=O)[C@@H]1CCC(=O)N1)C(=O)N[C@@H](CCCN=C(N)N)C(=O)N1CCC[C@@H]1C(=O)NCC(N)=O,inactive,,inactive,inactive,inactive,inactive,inactive,inactive,inactive,inactive,inactive,inactive,inactive,inactive,inactive,inactive,inactive,inactive,inactive,
NC(=O)Oc1ccc(Cc2ccccc2)cc1,inactive,inactive,inactive,inactive,inactive,inactive,inactive,inactive,inactive,inactive,inactive,inactive,inactive,inactive,inactive,inactive,inactive,inactive,,
O=C(O)c1nc(=O)[nH]c(=O)[nH]1,inactive,,inactive,inactive,inactive,inactive,inactive,inactive,inactive,inactive,inactive,inactive,inactive,inactive,inactive,inactive,inactive,inactive,inactive,
O=C(O)c1ccc(NC(=O)[C@H](Cc2ccc(O)cc2)NC(=O)c2ccccc2)cc1,inactive,inactive,inactive,inactive,inactive,inactive,inactive,inactive,inactive,inactive,inactive,inactive,inactive,inactive,inactive,inactive,,,,inactive
CC(CCc1ccc(O)cc1)NCC(O)c1ccc(O)cc1 (stereo not given),,inactive,inactive,inactive,inactive,inactive,inactive,inactive,inactive,inactive,inactive,inactive,inactive,inactive,inactive,inactive,,,inactive,inactive
O=C1CCC(=O)N1CO,inactive,,inactive,inactive,inactive,inactive,inactive,inactive,,inactive,inactive,inactive,inactive,inactive,inactive,inactive,,inactive,,
CCCC1C(=O)N2C(N(C)C)=Nc3ccc(C)cc3N2C1=O (stereo not given),inactive,,,inactive,inactive,inactive,inactive,inactive,inactive,inactive,inactive,inactive,inactive,inactive,inactive,inactive,inactive,inactive,inactive,inactive
Cc1cc(/C=C/c2ccc3cc(N(C)C)ccc3[n+]2C)c(C)n1-c1ccccc1,9.02 µM (active),,,inactive,,inactive,inactive,,inactive,inactive,inactive,,,inactive,inactive,inactive,inactive,,5.07 µM (active),1.43 µM (active)
CCCCCCCCCCCCCCCCSCC(COC)COP(=O)([O-])OCC[N+](C)(C)C (stereo not given),inactive,,inactive,inactive,inactive,inactive,inactive,inactive,inactive,inactive,inactive,inactive,inactive,inactive,inactive,inactive,inactive,23.9 µM (active),,
OCCO[C@@H]1[C@@H](O)[C@H](O)[C@@H](CO)O[C@@H]1O,inactive,,,inactive,inactive,inactive,inactive,inactive,,inactive,inactive,inactive,,inactive,inactive,inactive,13.4 µM [inconclusive] (active),,inactive,inactive
